Assay results published in ChEMBL document CHEMBL1961873, “Compounds: GSK PKIS; Assays: Nanosyn kinase panel” (2012).

Target: Mast/stem cell growth factor receptor Kit (Homo sapiens) (UniProt P10721)
Settings: at 1 µM

Mast/stem cell growth factor receptor Kit (Homo sapiens), sequence (P10721 whole entry): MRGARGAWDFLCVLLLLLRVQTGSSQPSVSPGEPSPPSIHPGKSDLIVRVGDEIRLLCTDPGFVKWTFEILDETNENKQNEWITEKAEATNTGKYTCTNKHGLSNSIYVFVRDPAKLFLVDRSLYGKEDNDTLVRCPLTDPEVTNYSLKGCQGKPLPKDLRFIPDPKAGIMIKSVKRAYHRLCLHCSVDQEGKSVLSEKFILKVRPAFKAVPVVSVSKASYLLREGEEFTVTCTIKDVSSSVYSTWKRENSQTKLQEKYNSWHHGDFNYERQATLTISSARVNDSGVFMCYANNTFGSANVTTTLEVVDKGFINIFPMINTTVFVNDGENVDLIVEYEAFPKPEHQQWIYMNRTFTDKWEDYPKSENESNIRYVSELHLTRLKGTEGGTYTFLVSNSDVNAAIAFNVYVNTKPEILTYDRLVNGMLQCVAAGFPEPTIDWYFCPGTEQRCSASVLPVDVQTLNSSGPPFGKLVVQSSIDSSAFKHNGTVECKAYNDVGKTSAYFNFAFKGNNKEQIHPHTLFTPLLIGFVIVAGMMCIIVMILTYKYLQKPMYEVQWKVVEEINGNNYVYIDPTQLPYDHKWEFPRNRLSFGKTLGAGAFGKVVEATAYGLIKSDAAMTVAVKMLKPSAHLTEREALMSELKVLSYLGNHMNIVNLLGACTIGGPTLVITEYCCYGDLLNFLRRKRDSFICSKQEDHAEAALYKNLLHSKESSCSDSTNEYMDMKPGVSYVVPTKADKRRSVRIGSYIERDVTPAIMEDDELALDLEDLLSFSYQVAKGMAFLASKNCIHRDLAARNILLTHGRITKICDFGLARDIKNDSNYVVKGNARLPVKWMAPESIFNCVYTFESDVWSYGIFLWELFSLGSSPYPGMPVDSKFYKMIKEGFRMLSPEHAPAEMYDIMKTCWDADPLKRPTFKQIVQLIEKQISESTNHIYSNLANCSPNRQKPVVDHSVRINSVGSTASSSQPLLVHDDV

Compound	inhibition [%]
COc1cccc(-n2ncc3c(N/N=C/c4ccc(C)cc4)ncnc32)c1	10.6
COc1cc2ncnc(Nc3ccc4c(cnn4Cc4ccccc4)c3)c2cc1OC	9.47
Cc1ccc(NC(=O)CC2CC2)cc1-c1ccc(C(=O)NCC2CC2)cc1	5.34
COc1ccc2ncnc(Nc3ccc(OCc4ccccc4)cc3)c2c1	9.52
Nc1nccc(-c2c(-c3ccc(F)cc3)ncn2CCCN2CCOCC2)n1	11.4
CN(C)C(=O)O[C@@H]1CN[C@@H](C#Cc2cc3ncnc(Nc4ccc(OCc5cccc(F)c5)c(Cl)c4)c3s2)C1	-0.23
Cc1cc(O)cc(C)c1/C=C/c1cncc(C(=O)N(C)C)c1	8.58
Cc1cc(-c2ccccn2)cc(C)c1/C=C/c1cncc(-c2nn[nH]n2)c1	6.45
CN(C)C(=O)O[C@H]1CN[C@H](C#Cc2cc3ncnc(Nc4ccc(OCc5cccc(F)c5)c(Cl)c4)c3s2)C1	3
Oc1cccc(-c2nc(-c3ccccc3)[nH]c2-c2ccncc2)c1	8.38
c1ccc(Cc2nc3ccc(Nc4ncnc5ccccc45)cc3[nH]2)cc1	11.5
CCn1c(-c2nonc2N)nc2ccc(F)cc21	6.81
Cc1ccc2c(-c3ccnc(Nc4ccc5c(c4)OCCO5)n3)c(-c3ccc(C(F)(F)F)cc3)nn2n1	2.39
N#Cc1c(NC(=O)c2ccccc2F)sc2c1CCCC2	-1.43
CCOc1nccc2c1nc(-c1nonc1N)n2CC	10.2
Nc1ccc(C#Cc2cncnc2Nc2ccc(OCc3cccc(F)c3)c(Cl)c2)cc1	5.56
Cc1nc(-c2ccccc2)n2nc(NCCCN3CCOCC3)ncc12	8.46

Compound	inhibition [%]
CN(c1ccc(NC(=O)Nc2ccc(OC(F)(F)F)cc2)cc1)c1ccnc(Nc2cccc(S(N)(=O)=O)c2)n1	95.3
COc1ccc(-c2nn3ncccc3c2-c2ccnc(Nc3cccc(C(F)(F)F)c3)n2)cc1	26.5
COC(=O)c1ccc2c(c1)C(=Cc1cc(Br)c(O)c(Br)c1)C(=O)N2	16.2
Cc1ccc2c(-c3ccnc(Nc4cccc(C(F)(F)F)c4)n3)c(-c3ccccc3)nn2n1	47.6
NS(=O)(=O)c1ccc(Nc2cc(-c3cccc(O)c3)n[nH]2)cc1	83.7
COc1cc(/C=N/Nc2ncnc3c2cnn3C(C)C)ccc1O	53.3
Cc1ccc2c(c1)/C(=N/Nc1ccc(S(N)(=O)=O)cc1)C(=O)N2	80.1
OCc1ccc(-c2nc(-c3ccccn3)c(-c3ccc4c(c3)OCO4)[nH]2)cc1	3.32
CC(C)c1ccc(Nc2nccc(-c3cnn4ncccc34)n2)cc1	95.5
O=S(=O)(CCOCc1ccc(-c2ccc3ncnc(Nc4ccc(OCc5cccc(F)c5)c(Cl)c4)c3c2)o1)c1ccccc1	0.51
O=C1Nc2ccccc2/C1=C/Nc1ccc2[nH]c(=O)[nH]c2c1	84.4
CCCN1CCCC(c2ccc(Nc3nc(Nc4cc(F)ccc4C(N)=O)c4cc[nH]c4n3)c(OC)c2)C1 (stereo unspecified)	13.1
CN(C)c1cc2c(Nc3ccc4c(cnn4Cc4ccccc4)c3)ncnc2cn1	3.38
CCS(=O)(=O)c1ccc(OC)c(Nc2nccc(N(C)c3ccc4c(C)n[nH]c4c3)n2)c1	88.5
CCn1c(-c2nonc2N)nc2c(C#CC(C)(C)O)nc(OCCNC)cc21	6.66
COc1cc(Nc2nccc(-c3cnn4ncccc34)n2)cc(OC)c1	97.3

Test system: Mast/stem cell growth factor receptor Kit (Homo sapiens), P10721 [D816V]
Sequence (P10721 whole entry D816V): as the sequence (P10721 whole entry) above, with D816V counted along it
Settings: at 0.1 µM

Compound	inhibition [%]
COc1cccc(-n2ncc3c(N/N=C/c4ccc(C)cc4)ncnc32)c1	2.8
COc1cc2ncnc(Nc3ccc4c(cnn4Cc4ccccc4)c3)c2cc1OC	1.06
Cc1ccc(NC(=O)CC2CC2)cc1-c1ccc(C(=O)NCC2CC2)cc1	4
COc1ccc2ncnc(Nc3ccc(OCc4ccccc4)cc3)c2c1	2.81
Nc1nccc(-c2c(-c3ccc(F)cc3)ncn2CCCN2CCOCC2)n1	5.23
CN(C)C(=O)O[C@@H]1CN[C@@H](C#Cc2cc3ncnc(Nc4ccc(OCc5cccc(F)c5)c(Cl)c4)c3s2)C1	1.36
Cc1cc(O)cc(C)c1/C=C/c1cncc(C(=O)N(C)C)c1	0.33
Cc1cc(-c2ccccn2)cc(C)c1/C=C/c1cncc(-c2nn[nH]n2)c1	0.82
CN(C)C(=O)O[C@H]1CN[C@H](C#Cc2cc3ncnc(Nc4ccc(OCc5cccc(F)c5)c(Cl)c4)c3s2)C1	2.35
Oc1cccc(-c2nc(-c3ccccc3)[nH]c2-c2ccncc2)c1	-0.23
c1ccc(Cc2nc3ccc(Nc4ncnc5ccccc45)cc3[nH]2)cc1	2.6
CCn1c(-c2nonc2N)nc2ccc(F)cc21	6.28
Cc1ccc2c(-c3ccnc(Nc4ccc5c(c4)OCCO5)n3)c(-c3ccc(C(F)(F)F)cc3)nn2n1	-1.16
N#Cc1c(NC(=O)c2ccccc2F)sc2c1CCCC2	-1.25
CCOc1nccc2c1nc(-c1nonc1N)n2CC	-2.27
Nc1ccc(C#Cc2cncnc2Nc2ccc(OCc3cccc(F)c3)c(Cl)c2)cc1	2.12
Cc1nc(-c2ccccc2)n2nc(NCCCN3CCOCC3)ncc12	1.35

Compound	inhibition [%]
CN(c1ccc(NC(=O)Nc2ccc(OC(F)(F)F)cc2)cc1)c1ccnc(Nc2cccc(S(N)(=O)=O)c2)n1	3.73
COc1ccc(-c2nn3ncccc3c2-c2ccnc(Nc3cccc(C(F)(F)F)c3)n2)cc1	0.93
COC(=O)c1ccc2c(c1)C(=Cc1cc(Br)c(O)c(Br)c1)C(=O)N2	-0.82
Cc1ccc2c(-c3ccnc(Nc4cccc(C(F)(F)F)c4)n3)c(-c3ccccc3)nn2n1	0.01
NS(=O)(=O)c1ccc(Nc2cc(-c3cccc(O)c3)n[nH]2)cc1	3.6
COc1cc(/C=N/Nc2ncnc3c2cnn3C(C)C)ccc1O	-1.37
Cc1ccc2c(c1)/C(=N/Nc1ccc(S(N)(=O)=O)cc1)C(=O)N2	-0.66
OCc1ccc(-c2nc(-c3ccccn3)c(-c3ccc4c(c3)OCO4)[nH]2)cc1	4.26
CC(C)c1ccc(Nc2nccc(-c3cnn4ncccc34)n2)cc1	2.6
O=S(=O)(CCOCc1ccc(-c2ccc3ncnc(Nc4ccc(OCc5cccc(F)c5)c(Cl)c4)c3c2)o1)c1ccccc1	0.43
O=C1Nc2ccccc2/C1=C/Nc1ccc2[nH]c(=O)[nH]c2c1	3.67
CCCN1CCCC(c2ccc(Nc3nc(Nc4cc(F)ccc4C(N)=O)c4cc[nH]c4n3)c(OC)c2)C1 (stereo unspecified)	4.45
CN(C)c1cc2c(Nc3ccc4c(cnn4Cc4ccccc4)c3)ncnc2cn1	4.89
CCS(=O)(=O)c1ccc(OC)c(Nc2nccc(N(C)c3ccc4c(C)n[nH]c4c3)n2)c1	6.18
CCn1c(-c2nonc2N)nc2c(C#CC(C)(C)O)nc(OCCNC)cc21	4.65
COc1cc(Nc2nccc(-c3cnn4ncccc34)n2)cc(OC)c1	1.93
